This is a sample that favours compounds with a hit; in the whole collection about 6.2% have one here.
ATXN viability: viability counter-screen for ATXN expression inhibitors; S2 cells (HEK-293 line with an ATXN2-luciferase reporter) viability, CellTiter-Fluor protease fluorescence, 24 h; Potency, µM (top dose mostly 56.7 µM), most hits filed as cytotoxic; AID 651635; actives 0.49% (n = 400,000); further: nearly all actives have a fitted effect of over 40% in size
ATXN2 expr inh: inhibitors of ATXN2 expression | HEK-293 ATXN2-luciferase reporter, luminescence, 24 h | Potency, µM (top dose mostly 57 µM), without a hit: top-dose activity change, negative = inhibition, hits mostly inhibitors | actives 0.72% (n = 360,000); further: on the % scale 0 is the no-effect control and ±100 the full control effect; nearly all actives have a fitted effect of over 55% in size
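ATXN2-luciferase reporter cells (luciferase flanked by upstream and downstream ATXN2 gene portions) were treated 24 h at 37 °C with compounds at up to 57 uM. SteadyGlo luminescence gave expression; GF-AFC fluorescence gave viability.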
KB-V1 MDR tox: KB-V1 MDR subline cytotoxicity; actives 3.4% (n = 400,000); AID 1347076; KB-V1 MDR cells viability, CellTiter-Glo, 72 h; Potency, µM (doses to about 46.1 µM), most hits filed as cytotoxic; further: on the % scale 0 is the no-effect control and ±100 the full control effect; nearly all actives have a fitted effect of over 60% in size
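Potencies derive from concentration-effect curves fitted to normalized luminescence (CellTiter-Glo) of KB-V1 cells treated for 72 h at 37 degrees C in phenol-red-free DMEM containing 10% FBS.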
HT1080 IDH1KD tx: kills HT-1080 cells with IDH1 knockdown; HT-1080 IDH1 knockdown viability, ATP luminescence, 48 h; Potency, µM (titrated, usually from 46.1 µM), for inactives: top-dose activity, negative = toxicity, most hits filed as cytotoxic; actives 2% (n = 360,000);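 further: 0% = DMSO wells and -100% = cell-free medium wells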
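IDH1KD HT-1080 cells, 750/well, RPMI + 5% FBS; compound pinned after 2 h settling; 48 h, 37 °C; CellTiter-Glo luminescence; % activity normalised to DMSO and no-cell wells; curves fitted, classed by r2 and efficacy.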
HT1080-NT tox: kills 2HG-producing HT-1080-NT fibrosarcoma cells. AID 686970. HT-1080-NT fibrosarcoma viability, CellTiter-Glo ATP luminescence, 48 h. actives 1.6% (n = 360,000). Potency, µM (series often up to 46.1 µM), inactives show at the highest dose activity, negative = less viability, usual class: cytotoxic;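 further: NT is the 2HG producing partner of a matched IDH1 knockdown line; 0% = DMSO-treated cells and -100% = media-only wells without cells; nearly all actives have a fitted effect of over 55% in size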
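Luminescent CellTiter-Glo readout after 48 hours of compound exposure at 37 degrees C defined viability of HT-1080-NT cells. Activity was normalized to DMSO wells and cell-free media wells; concentration-response curves were fitted and assigned curve classes.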
KB-3-1 tox: KB-3-1 parental cell cytotoxicity; KB-3-1 viability, CellTiter-Glo ATP luminescence, 72 h; Potency, µM (series often up to 46.1 µM), hits mostly cytotoxic; actives 1.4% (n = 400,000); AID 1347075; further: on the % scale 0 is the no-effect control and ±100 the full control effect; nearly all actives have a fitted effect of over 60% in size
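Parental KB-3-1 adenocarcinoma cells in phenol-red-free DMEM with 10% FBS were pin-treated with compounds at several concentrations, incubated 72 h at 37 °C, and viability read by CellTiter-Glo luminescence; concentration-effect curves were fitted after normalization.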
Starred values were filed as active, the others as inactive; i = inactive; u = inconclusive; x = not tested or not shown. The call rests on the fitted dose curve; in most records, active means well fitted curve in the direction sought with a large enough effect; inconclusive means small, poorly fitted or top-dose-only effect, or another doubt; inactive means no such curve, though single readings can be large; an effect the other way counts as inactive or inconclusive. Potency means the concentration at half of the fitted maximal effect.

SMILES	ATXN viability	ATXN2 expr inh	KB-V1 MDR tox	HT1080 IDH1KD tx	HT1080-NT tox	KB-3-1 tox
CCCCC(CC)C(=O)Oc1ccc(O)c(C(C)(C)C)c1 (stereo unspecified)	u	-34%	i	23µM*	16µM*	i
O=C(Cc1ccc(-n2cccc2)cc1)NCc1cccs1	i	-15%	1.2µM*	2.6µM*	2.3µM*	1.6µM*
O=C(COC(=O)c1ccc(N2CCOCC2)c([N+](=O)[O-])c1)Nc1ccc2c(c1)OCO2	u	3%	8.2µM*	26%	u	u
Cc1ccc(C2CC2c2n[nH]c(=S)n2-c2cccc(C)c2)cc1 (stereo unspecified)	i	-1%	u	u	-17%	i
CCOc1ccc(CCNC(=O)COC(=O)C2CC2)cc1OCC	i	3%	i	11%	8%	i
CC(C)(C)c1cc(NCCCn2ccnc2)n2ncc(-c3ccc(Cl)cc3)c2n1	u	u	u	10µM*	10µM*	i
CCc1cc2cc3c(cc2nc1SCC(=O)N1CCN(C(=O)c2ccco2)CC1)OCO3	i	-13%	u	-14%	-7%	i
CC(C)N1CCN(c2cccc(Nc3nn4c(=O)c5ccccc5nc4s3)c2)CC1	x	x	i	x	x	i
COc1cccc(-c2nc(NCCN3CCOCC3)c3ccccc3n2)c1O	x	x	u	-27%	u	i
Cc1c(/C=N/NC(=O)C(NC(=O)c2ccc3c(c2)OCO3)C(C)C)c2ccccc2n1C (stereo unspecified)	i	7%	18µM*	-6%	-8%	i
O=C(Nc1ccccc1)c1ccc(Nc2c([N+](=O)[O-])cc([N+](=O)[O-])c3ccccc23)cc1	i	-22%	i	-21%	-13%	u
Cc1ccc(CNC(=O)CCCn2c(=O)[nH]c3ccc(Br)cc3c2=O)cc1	i	1%	i	x	x	i
COC(=O)c1c(-c2ccc(Br)cc2)csc1NC(=O)Cc1ccc(OC)c(OC)c1	i	-14%	7.3µM*	-17%	-10%	u
CCOc1ccccc1NC(=O)c1cccc(S(=O)(=O)N(Cc2ccccc2)c2ccccc2OC)c1	i	36%	8.2µM*	4%	0%	i
CSc1ccc(NC(=O)Nc2cccn(Cc3ccccc3)c2=O)cc1	i	1%	3.7µM*	u	u	8.2µM*
COCCOC(=O)c1[nH]c2c(c1C)C(=O)CC(c1ccc(N(C)C)cc1)C2 (stereo unspecified)	i	19%	i	1%	4%	i
Cc1ccc(NC(=O)CN(C)C(=O)Cn2ncc(Cl)c(Cl)c2=O)cc1	x	u	u	21µM*	u	u
CCOc1ccc(NC(=O)Cn2c(=O)n(CCc3ccccc3)c(=O)c3c4c(sc32)CCCC4)cc1	i	3%	i	x	x	i
Fc1cccc(Cc2c(-c3cccc(Cl)c3)nc3c(Cl)cc(C(F)(F)F)cn23)c1	i	5%	i	8%	12%	i
COC(=O)[C@@]12C[C@@H](CC(=O)NCc3cccc4ccccc34)C(=O)N(CCc3ccc(OC)c(OC)c3)C1=CCC(C)(C)C2	x	x	23µM*	-24%	u	u
COc1ccc(C(C)NC(=O)c2ccncc2)cc1OC (stereo unspecified)	i	5%	u	3%	2%	i
O=C1CN(C(=O)COc2ccc([N+](=O)[O-])cc2Cl)c2ccccc2N1	i	-14%	u	-5%	1%	i
Cc1cccc(NC(=O)c2ccc(N(C)C3CCCCC3)c([N+](=O)[O-])c2)n1	i	-31%	2.6µM*	u	-23%	u
CC(=O)Nc1cccc(-c2csc(Nc3ccc(C)cn3)n2)c1	i	60%	i	u	u	i
Cc1ccc(-n2nnnc2SCC(=O)N2CCc3ccccc3C2)cc1	i	6%	i	3%	0%	i
SMILES	ATXN viability	ATXN2 expr inh	KB-V1 MDR tox	HT1080 IDH1KD tx	HT1080-NT tox	KB-3-1 tox
N#C/C(=C/C=C/c1ccccc1)C(=O)Nc1ccccc1	i	-5%	16µM*	u	-21%	i
Cc1cc(C)c2sc(N(CCN(C)C)C(=O)c3c(F)cccc3F)nc2c1	i	-17%	u	u	-14%	i
CN1C2CCC1/C(=C\c1ccc(F)cc1)C(=O)/C2=C/c1ccc(F)cc1	i	-21%	23µM*	10%	-2%	u
CCOC(=O)CSC1=C(C#N)C(c2ccccc2OC)CC(=O)N1 (stereo unspecified)	i	-13%	u	18µM*	u	u
O=C(Nc1ccc(OC(F)(F)F)cc1)C1CC(=O)N(Cc2ccco2)C1 (stereo unspecified)	i	7%	x	10%	4%	x
CCn1c2ccc(C)cc2c2nnc(SCCN3CCOCC3)nc21	i	-14%	u	u	-17%	u
COCCNC(=O)c1ccc(CSc2nc3ccncc3n2Cc2ccccc2)cc1	i	11%	u	x	x	i
O=C(CSc1nnc(CNC(=O)c2c(F)cccc2Cl)o1)Nc1ccccc1F	x	x	i	x	x	i
COc1ccc(Cn2c(=O)[nH]c3cc(C(=O)N4CCN(Cc5ccccc5)CC4)ccc3c2=O)cc1	i	-14%	21µM*	u	-29%	u
COc1cccc(C(=O)Nc2ccc3[nH]c(=O)[nH]c3c2)c1OC	x	12%	0.73µM*	6%	0%	1.2µM*
Cc1ccc2ccc(C(Nc3ccccc3)c3ccccc3)c(O)c2n1 (stereo unspecified)	x	x	u	u	-8%	4.1µM*
CCOC(=O)N1CCN(C(=O)c2ccc(N(Cc3ccccc3)S(C)(=O)=O)cc2)CC1	i	3%	16µM*	4%	-2%	i
CC1CCCCN1C(=O)c1cc(-c2ccc3c(c2)OCO3)on1 (stereo unspecified)	i	46%	i	2%	12%	i
COc1cc(C2C3=C(COC3=O)Oc3cc4c(cc32)OCO4)ccc1OC(C)=O (stereo unspecified)	u	12%	2.1µM*	5.8µM*	u	0.82µM*
O=C(NCC(F)(F)F)c1cc2c(c(-c3cccc(-c4ccccc4F)c3)n1)[C@H](CCO)N(C(=O)CC1CC1)C2	u	u	16µM*	u	u	u
C/C(=N\OCC(=O)NCC(F)(F)F)c1cc2ccccc2o1	i	67%	i	14%	21%	i
